Reference: the supplement of paper PMC8728848
This is one part of a sample in which the strongest signals are shown more often than they occur.

Tests used:
Assay in all cases: glycan array binding signal (z-score within array); higher = stronger binding
Conditions in all cases: glycan notation: IUPAC condensed, linker removed
[1] = tested on: Neu5Ac(a2-6)Gal(b1-4)GlcNAc(b1-2)Man(a1-3)[Neu5Ac(a2-6)Gal(b1-4)GlcNAc(b1-2)Man(a1-6)]Man(b1-4)GlcNAc(b1-4)GlcNAc
How it was run: (§1)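 Glycan array binding is given as a within-array Z-score, which can be read as non-binding when negative. The arrays, 3228 of them, came from the Consortium for Functional Glycomics database and were retained only where the protein sequence was available. Z-scores were averaged across arrays of the same protein sequence at different concentrations or buffers and across linkers.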

[2] = tested on: Neu5Ac(a2-6)Gal(b1-4)GlcNAc(b1-2)Man(a1-6)Man(b1-4)GlcNAc(b1-4)GlcNAc
How it was run: as §1

[3] = tested on: Neu5Ac(a2-6)Gal(b1-4)GlcNAc(b1-2)Man(a1-6)[Gal(b1-4)GlcNAc(b1-2)Man(a1-3)]Man(b1-4)GlcNAc(b1-4)GlcNAc
How it was run: as §1

[4] = tested on: Neu5Ac(a2-6)Gal(b1-4)GlcNAc(b1-2)Man(a1-6)[GlcNAc(b1-2)Man(a1-3)]Man(b1-4)GlcNAc(b1-4)GlcNAc
How it was run: as §1

[5] = tested on: Neu5Ac(a2-6)Gal(b1-4)GlcNAc(b1-2)Man(a1-3)[GlcNAc(b1-4)][Neu5Ac(a2-6)Gal(b1-4)GlcNAc(b1-2)Man(a1-6)]Man(b1-4)GlcNAc(b1-4)GlcNAc
How it was run: as §1

[6] = tested on: Neu5Ac(a2-6)Gal(b1-4)GlcNAc(b1-2)Man(a1-3)[Man(a1-6)]Man(b1-4)GlcNAc(b1-4)GlcNAc
How it was run: as §1

[7] = tested on: Neu5Ac(a2-6)Gal(b1-4)GlcNAc(b1-2)Man(a1-3)[Neu5Ac(a2-6)Gal(b1-4)GlcNAc(b1-2)Man(a1-6)]Man(b1-4)GlcNAc(b1-4)[Fuc(a1-6)]GlcNAc
How it was run: as §1

[8] = tested on: Neu5Ac(a2-6)Gal(b1-4)GlcNAc(b1-2)Man(a1-3)[GlcNAc(b1-2)Man(a1-6)]Man(b1-4)GlcNAc(b1-4)GlcNAc
How it was run: as §1

[9] = tested on: Neu5Ac(a2-6)Gal(b1-4)GlcNAc(b1-2)Man(a1-6)[Man(a1-3)]Man(b1-4)GlcNAc(b1-4)GlcNAc
How it was run: as §1

[10] = tested on: Neu5Ac(a2-6)Gal(b1-4)GlcNAc(b1-2)Man(a1-3)[GlcNAc(b1-2)Man(b1-4)GlcNAc(b1-2)Man(a1-6)]Man(b1-4)GlcNAc(b1-4)GlcNAc
How it was run: as §1

Sequence of Aggrecan (Rattus norvegicus), NP_071526 (chain, as listed by the source): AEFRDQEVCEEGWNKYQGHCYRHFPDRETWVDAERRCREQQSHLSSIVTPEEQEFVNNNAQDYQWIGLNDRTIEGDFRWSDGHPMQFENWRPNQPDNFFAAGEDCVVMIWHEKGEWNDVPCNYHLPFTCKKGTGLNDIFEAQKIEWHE
Sequence of CHI3L1 (Homo sapiens), P36222 (P36222 whole entry): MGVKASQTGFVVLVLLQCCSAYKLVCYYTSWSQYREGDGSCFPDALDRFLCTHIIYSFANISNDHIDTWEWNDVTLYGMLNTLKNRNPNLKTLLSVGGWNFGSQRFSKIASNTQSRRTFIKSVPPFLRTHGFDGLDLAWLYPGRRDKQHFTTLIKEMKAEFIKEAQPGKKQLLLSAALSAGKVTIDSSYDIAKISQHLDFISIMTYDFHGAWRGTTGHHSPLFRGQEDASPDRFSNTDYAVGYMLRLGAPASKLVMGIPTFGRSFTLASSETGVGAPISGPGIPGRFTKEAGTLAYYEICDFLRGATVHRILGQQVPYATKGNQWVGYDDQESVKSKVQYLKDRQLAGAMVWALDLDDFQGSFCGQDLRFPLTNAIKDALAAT
Sequence of PILRa (Mus musculus), Q2YSF3 (Q2YSF3 entry or part of it): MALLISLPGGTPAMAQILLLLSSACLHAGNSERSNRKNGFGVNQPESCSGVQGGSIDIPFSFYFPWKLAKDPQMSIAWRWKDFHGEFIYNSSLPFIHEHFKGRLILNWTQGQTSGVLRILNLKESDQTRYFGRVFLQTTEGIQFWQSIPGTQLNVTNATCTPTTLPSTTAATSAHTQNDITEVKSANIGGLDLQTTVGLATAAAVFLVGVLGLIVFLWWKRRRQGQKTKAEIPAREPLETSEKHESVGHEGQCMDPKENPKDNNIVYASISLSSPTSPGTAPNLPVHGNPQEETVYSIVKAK
Sequence of C3b (Homo sapiens), P01024 (P01024 23-667): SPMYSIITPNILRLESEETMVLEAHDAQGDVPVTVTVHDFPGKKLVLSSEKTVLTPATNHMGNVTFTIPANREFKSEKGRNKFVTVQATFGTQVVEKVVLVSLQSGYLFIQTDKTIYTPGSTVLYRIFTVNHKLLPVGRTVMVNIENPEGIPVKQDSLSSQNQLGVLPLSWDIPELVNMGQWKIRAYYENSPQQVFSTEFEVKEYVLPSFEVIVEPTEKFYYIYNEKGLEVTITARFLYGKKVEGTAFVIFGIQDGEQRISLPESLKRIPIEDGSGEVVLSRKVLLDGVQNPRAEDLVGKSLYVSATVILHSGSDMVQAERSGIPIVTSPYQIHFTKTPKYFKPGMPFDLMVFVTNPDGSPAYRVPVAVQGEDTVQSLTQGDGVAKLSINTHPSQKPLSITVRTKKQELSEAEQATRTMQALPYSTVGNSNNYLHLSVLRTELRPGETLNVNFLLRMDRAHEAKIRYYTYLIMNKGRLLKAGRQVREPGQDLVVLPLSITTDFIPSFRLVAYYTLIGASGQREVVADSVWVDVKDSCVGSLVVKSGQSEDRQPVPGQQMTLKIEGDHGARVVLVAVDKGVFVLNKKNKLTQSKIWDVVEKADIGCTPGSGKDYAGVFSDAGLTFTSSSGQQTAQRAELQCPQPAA
Sequence of SRLC (Mus musculus), Q8VIF6 (Q8VIF6 other isoform, or with tags, fused parts or gaps): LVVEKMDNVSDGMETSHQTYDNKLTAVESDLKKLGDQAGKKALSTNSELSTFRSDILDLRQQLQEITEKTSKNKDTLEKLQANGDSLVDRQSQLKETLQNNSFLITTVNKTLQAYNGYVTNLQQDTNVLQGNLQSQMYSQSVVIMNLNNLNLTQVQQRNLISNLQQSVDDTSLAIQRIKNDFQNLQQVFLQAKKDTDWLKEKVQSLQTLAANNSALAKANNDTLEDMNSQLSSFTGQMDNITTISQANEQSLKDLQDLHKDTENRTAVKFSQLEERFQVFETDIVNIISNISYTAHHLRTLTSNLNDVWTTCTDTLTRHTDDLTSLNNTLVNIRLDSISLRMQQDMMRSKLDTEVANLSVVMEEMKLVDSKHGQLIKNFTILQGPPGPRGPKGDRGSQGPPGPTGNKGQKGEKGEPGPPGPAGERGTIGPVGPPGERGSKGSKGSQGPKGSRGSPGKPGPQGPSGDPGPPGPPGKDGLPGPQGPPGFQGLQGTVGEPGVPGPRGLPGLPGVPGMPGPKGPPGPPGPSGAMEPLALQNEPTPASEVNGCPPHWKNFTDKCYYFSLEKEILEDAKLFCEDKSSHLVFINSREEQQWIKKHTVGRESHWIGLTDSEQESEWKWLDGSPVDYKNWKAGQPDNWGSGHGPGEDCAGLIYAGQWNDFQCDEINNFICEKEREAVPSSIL
Sequence of CHT (Homo sapiens) (chain, as listed by the source): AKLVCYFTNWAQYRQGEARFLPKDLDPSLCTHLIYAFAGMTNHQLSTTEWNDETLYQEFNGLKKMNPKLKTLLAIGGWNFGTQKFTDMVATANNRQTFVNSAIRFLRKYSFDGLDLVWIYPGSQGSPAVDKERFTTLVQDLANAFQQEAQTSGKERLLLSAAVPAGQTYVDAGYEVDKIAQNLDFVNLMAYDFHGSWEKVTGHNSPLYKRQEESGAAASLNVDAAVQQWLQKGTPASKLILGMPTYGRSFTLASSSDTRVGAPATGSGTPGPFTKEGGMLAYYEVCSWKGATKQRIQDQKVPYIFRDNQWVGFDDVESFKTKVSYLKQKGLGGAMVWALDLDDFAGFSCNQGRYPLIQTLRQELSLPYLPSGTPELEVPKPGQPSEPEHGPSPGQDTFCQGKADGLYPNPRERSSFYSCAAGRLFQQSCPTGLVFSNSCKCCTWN
Sequence of PILRb (Mus musculus), Q2YSF2 (Q2YSF2 entry or part of it): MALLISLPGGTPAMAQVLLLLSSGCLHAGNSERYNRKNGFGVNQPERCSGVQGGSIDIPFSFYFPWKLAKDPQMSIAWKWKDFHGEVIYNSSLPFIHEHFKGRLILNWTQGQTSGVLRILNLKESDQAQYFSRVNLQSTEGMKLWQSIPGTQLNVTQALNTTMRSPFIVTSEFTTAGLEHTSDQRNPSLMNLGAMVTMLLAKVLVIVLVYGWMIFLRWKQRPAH

CHT (Homo sapiens)
glycan array binding signal (z-score) ([1]; mutation: D138V, E140I): 0.642

PILRa (Mus musculus), Q2YSF3
glycan array binding signal (z-score) [2]: -0.195 | glycan array binding signal (z-score) [3]: 1.22

Siglec-8 (Homo sapiens), Q9NYZ4
glycan array binding signal (z-score) [2]: -0.178 | glycan array binding signal (z-score) ([2]; mutation: R125K): 0.093 | glycan array binding signal (z-score) ([4]; mutation: R125K): -0.193

SRLC (Mus musculus), Q8VIF6
glycan array binding signal (z-score) [1]: -0.158

PILRb (Mus musculus), Q2YSF2
glycan array binding signal (z-score) [4]: -0.407

MpAFP RI GFP (Marinomonas primoryensis)
glycan array binding signal (z-score) [5]: -0.435 | glycan array binding signal (z-score) [6]: 0.118 | glycan array binding signal (z-score) [7]: 2.72 | glycan array binding signal (z-score) [4]: -0.058

Aggrecan (Rattus norvegicus), NP_071526
glycan array binding signal (z-score) [8]: -0.152 | glycan array binding signal (z-score) [4]: -0.187 | glycan array binding signal (z-score) [9]: -0.224

CHI3L1 (Homo sapiens), P36222
glycan array binding signal (z-score) [10]: -0.028 | glycan array binding signal (z-score) [7]: -0.039

C3b (Homo sapiens), P01024
glycan array binding signal (z-score) [1]: 0.001
